HCV inhibitor: HCV inhibition | Huh7.5.1 HCVcc-Cre infection, luciferase reporter, 44 h | 340,000 tested, 3.4% active | Potency, µM (series often up to 41.8 µM), for inactives: at the top dose activity change, negative = inhibition, usual class: inhibitors; further: potency means the concentration at half of the fitted maximal effect
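Whole-lifecycle infectious HCVcc-Cre system; cells 1,000/well, compound then virus (~0.5 moi) added 4 h after plating, 44 h culture. Luciferase read 15 sec following 15 min substrate incubation, room temp.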
HCMV antiviral: human cytomegalovirus inhibition | HFF cells, HCMV-luciferase reporter, 72 h; active compounds read low | activity change, negative = inhibition, % at 57.5 µM | 410,000 tested, 4.5% active | AID 1259415; in the data active means activity change below about -60%; inconclusive means no clear call, values can overlap the other calls; inactive means above about -39%
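Luciferase read-out from HCMV-luciferase-infected HFFs (MOI 1 PFU/cell) 72 h post infection at 37C; compounds added after 16 h cell attachment; activity normalized between buffer-only basal and Salinomycin (10uM) inhibitor controls.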
Lassa entry inh: inhibitors of Lassa virus binding or cell entry; 300,000 tested, 1.2% active; Potency, µM (titrated, usually from 37.9 µM), inactives show at the top dose activity change, negative = inhibition, usual class: inhibitors; Lassa virus pseudotype entry inhibition, cell reporter; AID 540256; calls by dose curve; tested in HEK293 cells; further: potency means the concentration at half of the fitted maximal effect; nearly all actives have a fitted effect of over 50% in size
Marburg entry inh: Marburg virus entry inhibition; AID 540276; Potency, µM (top dose mostly 37.8 µM), for the others: at the highest dose activity change, negative = inhibition, hits mostly inhibitors; Marburg virus pseudotyped entry inhibition, cell reporter; 300,000 tested, 1.8% active; calls by dose curve; tested in HEK293 cells; further: potency means the concentration at half of the fitted maximal effect
FMDV inh: foot and mouth disease virus antiviral activity. Potency, µM (series often up to 57.9 µM), for inactives: at the highest dose activity change, negative = inhibition, hits mostly inhibitors. FMDV antiviral cell-based qHTS. 410,000 tested, 1.2% active. AID 1159524; calls by dose curve; tested in HEK293T cells; further: read-out not given here; potency means the concentration at half of the fitted maximal effect; nearly all actives have a fitted effect of over 45% in size
FBPA Giardia inh: blocks Giardia fructose-bisphosphate aldolase activity; A8B2U2; purified Giardia FBPA; Potency, µM (highest dose often 59.6 µM), inactives show top-dose activity, negative = inhibition, usual class: inhibitors; 290,000 tested, 0.71% active; further: potency means the concentration at half of the fitted maximal effect; nearly all actives have a fitted effect of over 55% in size
Target sequence (A8B2U2 whole entry, looked up): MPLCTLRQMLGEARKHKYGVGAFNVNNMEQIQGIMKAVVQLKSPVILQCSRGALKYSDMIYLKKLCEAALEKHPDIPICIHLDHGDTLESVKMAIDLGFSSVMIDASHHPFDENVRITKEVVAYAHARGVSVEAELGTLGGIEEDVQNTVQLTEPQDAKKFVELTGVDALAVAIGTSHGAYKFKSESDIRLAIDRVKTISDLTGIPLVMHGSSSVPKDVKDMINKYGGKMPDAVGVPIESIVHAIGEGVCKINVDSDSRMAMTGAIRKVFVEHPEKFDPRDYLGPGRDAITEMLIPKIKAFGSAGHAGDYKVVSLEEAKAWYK
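Giardia FBPA (40 nM reagent) was preincubated 10 min at RT with compound (up to 57.5 uM final), then substrate plus GAPDH/TPI/NAD/arsenate coupling system with diaphorase/resazurin was added; resorufin fluorescence (525/598 nm) was read after 20 min.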
* hit, by the source's call; ? = inconclusive; . = no result given; [ ] = dose if it differs, or a comment. Hits are enriched below; roughly 8.3% of the tested compounds scored in any of these assays. Unless noted, the call rests on the fitted dose curve; in most records, active means well fitted curve in the direction sought with a large enough effect; inconclusive means small, poorly fitted or top-dose-only effect, or another doubt; inactive means no such curve, though single readings can be large; an effect the other way counts as inactive or inconclusive. On the % scale 0 is the no-effect control and ±100 the full control effect.

SMILES | HCV inhibitor | HCMV antiviral | Lassa entry inh | Marburg entry inh | FMDV inh | FBPA Giardia inh
COc1ccc(C(C(=O)NCc2ccccc2)N(C(=O)c2snc(C(N)=O)c2N)c2ccccc2OC)cc1OC (centres undefined) | 1% | -75* | -22% | -25%[46.1 µM] | -10% | 14%
COc1ccccc1N1CCN(C(c2cc3ccc(C)cc3[nH]c2=O)c2nnnn2C2CCCC2)CC1 (centres undefined) | -6% | 7 | -9% | 13µM* | 3% | 28µM*
CCOc1ccc(Cl)cc1/C=C1/C(=O)ON=C1C | 11% | 78 | 11%[46.1 µM] | 14%[46.1 µM] | 40µM* | -3%
S=c1[nH]nc(COc2ccccc2)n1/N=C/C=C/c1ccco1 | 6% | 21 | 0.79µM* | -16%[46.1 µM] | 2% | ?
COc1cc(CC(=O)Nc2cccc(S(=O)(=O)N(C)c3ccccc3)c2)cc(OC)c1OC | 10µM* | ? | . | . | 22µM* | .
COC(=O)C/C=C\[C@@H](C)[C@@H](/C=N\O[C@@H](C)c1cn([C@H]2COC[C@H]2O)nn1)NS(=O)(=O)c1ccc(C)cc1 | . | . | . | . | . | 2%[12.9 µM]
COC(=O)[C@]1(CC(C)C)N[C@H](c2ccc(SC3CCCCC3)c(OC)c2)[C@@H]2C(=O)N(C)C(=O)[C@@H]21 | ? | -16 | . | . | 0% | .
O=C(O)c1ccccc1C(=O)Nc1ccc(Oc2cccc3ccccc23)cc1 | -1% | -64* | ? | ? | ? | 13%
CCN(CC)S(=O)(=O)c1cccc(NC(=O)CSc2nc3ccccc3[nH]2)c1 | ? | ? | -22%[46.1 µM] | ? | ? | -2%
Oc1[nH]c2ccccc2c1N=Nc1ccccc1Cl | -7% | 44 | 2% | -2% | 46% | .
O=[N+]([O-])c1ccc(S(=O)(=O)N(CC(O)CN2CCCCC2)c2ccccc2)cc1 (centres undefined) | ? | -9 | . | 5%[46.1 µM] | 3% | .
Cc1ccc(-n2c(C)cc(C=C3C(=O)N(C)C(=O)N(C)C3=O)c2C)cc1 | 16% | 23 | 1% | 12% | -16% | .
COC[C@@H]1CCCN1c1ccc2c(c1)O[C@@H](COCc1ccccc1)CN([C@H](C)c1ccccc1)S2(=O)=O | . | -65* | . | . | 11% | .
COCCN(CCOC)c1nc(C)nc2c1nc(-c1ccccc1)n2CCCN(C)C | . | . | . | . | . | 0%
Cc1ccnc(SCC(=O)Nc2sc3c(c2C#N)CCCC3)n1 | 7.9µM* | -39 | -17% | -27% | ? | 7%
S=C(Nc1ccccc1)Nc1ccccc1C#Cc1ccccc1 | . | . | . | . | . | -5%
O=S(=O)(c1ccccc1Cl)N1CCCC1c1nc(-c2ccc(Cl)cc2)no1 (centres undefined) | 10µM* | -68* | ? | ? | ? | -1%
COc1ccc(CNC(=O)Cn2cnc3c(SC)nc(N)nc32)cc1 | 8.9µM* | -15 | . | . | -1% | .
COC(=O)c1c(NC(=O)/C=C/C(=O)O)sc(C)c1-c1ccc(C(C)C)cc1 | 4% | ? | 5.6µM* | -16%[46.1 µM] | 14µM* | ?
CC(C)NC(=O)N1CCC(n2nccc2NC(=O)CCOc2ccccc2)CC1 | 7% | 8 | 12%[46.1 µM] | -10%[46.1 µM] | -23% | .
S=C(Nc1cccc(Br)c1)c1ccccc1 | -11% | -74* | ? | 9% | -2% | -10%
Cc1cccc(NC(=O)CSc2c3c(nc4ccccc24)CCC3)n1 | -13% | 49 | -17%[46.1 µM] | ? | ? | 1%
CC(C)(C)C1CCC(=O)N(CCSc2ccccc2)CC1 (centres undefined) | 3.5µM* | -16 | . | . | 26% | -11%
C[C@@H]1CC[C@H]2C(=O)N3[C@@H](CC[C@@H](C)[C@@H]3c3ccc(Br)cc3)C(=O)N2[C@@H]1c1ccc(Br)cc1 | . | . | . | -25%[14.2 µM] | . | 3%[12.9 µM]
CCOc1cc(/C=N/NC(=O)c2ccc(O)cc2)ccc1Oc1nc(Cl)ncc1F | -21% | -71* | . | . | -25% | -8%
SMILES | HCV inhibitor | HCMV antiviral | Lassa entry inh | Marburg entry inh | FMDV inh | FBPA Giardia inh
COc1ccc(-c2nc3cnc(Oc4cccc(Cl)c4)nc3n(CCC#N)c2=O)cc1 | . | . | . | . | 6% | 5%
Cc1ccc(S(=O)(=O)N2CCc3cc(C(=O)Nc4ccc(C(F)(F)F)cc4)ccc32)cc1 | . | -1 | ? | -2%[46.1 µM] | 2% | .
Cc1ccccc1C(=O)N(Cc1sccc1C)C1CCS(=O)(=O)C1 (centres undefined) | . | 5 | 19%[46.1 µM] | -12%[46.1 µM] | -13% | .
O=C(NCc1ccco1)C1CCN(C(=O)c2cc3sccc3n2Cc2ccc(F)cc2)CC1 | ? | -7 | 10µM* | 4% | . | -1%
CCc1nn(CC(=O)Nc2c(C)cc(C)cc2C)c(=O)c2cc3sccc3n12 | . | -14 | . | ? | -2% | .
COC1C(OC(=O)c2ccc(C)[nH]2)C(O)C(Oc2ccc3c(O)c(NC(=O)c4ccc(O)c(CC=C(C)C)c4)c(=O)oc3c2Cl)OC1(C)C (centres undefined) | 1.6µM* | -19 | . | . | 40µM* | 25%
COc1ccc(-c2ccc(OC)c(C3C4C=CCC(C)C4C(=O)N3Cc3ccccc3)c2)cc1 (centres undefined) | . | . | . | . | . | 1%
CCc1ccc(CNC(=O)c2cccc(-n3c(C)nc4cccnc43)c2)cc1 | . | 0 | -1%[46.1 µM] | . | ? | .
O=C(NNC(=O)C1CCN(Cc2ccc(F)cc2Cl)CC1)Nc1ccc([N+](=O)[O-])cc1 | 11µM* | -18 | -17% | -3% | -22% | 6%
CCc1cccc2c(C(=O)CCl)c[nH]c12 | 2% | 9 | -22%[46.1 µM] | ? | 28µM* | 3%
O=C(CCCc1c[nH]c2ccccc12)N1CCOCC1 | 7% | 78 | 10% | 3%[46.1 µM] | 44% | 0%
CC1CCC(NC(=O)c2ccc3c(c2)N(Cc2cccc(F)c2)C(=O)c2ccccc2S3)CC1 (centres undefined) | . | 104 | 11%[46.1 µM] | . | 70% | .
CC(C)(C)c1ccc(/C=C/C(=O)c2ccc(NC3=NCCCS3)cc2)cc1 | 11µM* | 73 | . | 3% | -25% | -4%
COc1ccc(CCN(C)Cc2c(O)ccc3cc(Br)ccc23)cc1OC | -20% | -77* | 4%[46.1 µM] | ? | ? | -9%
O=C(Nc1ccc2nc(SCC(=O)N3CCCC3)sc2c1)c1ccc(Br)cc1 | . | -8 | 13%[46.1 µM] | 20%[46.1 µM] | -14% | .
C/C(CC(=O)Nc1ccc(Cl)c(C(F)(F)F)c1)=N\NC(N)=S | 6.3µM* | -27 | ? | ? | -17% | -14%
COc1ccc(S(=O)(=O)Nc2cccc(-c3ccc(N4CCCC4)nn3)c2)cc1F | . | 16 | -17%[46.1 µM] | . | 13% | .

Source: PubChem BioAssay (National Center for Advancing Translational Sciences (NCATS))
